# Measurements reported in PubChem BioAssay (Tox21).
# “And” between values parts separate entries of the source, which are not always exact repeats. Equal entries are not always repeated. Inconclusive results are not listed. Where a call stands in place of a potency, no number is given. The source holds several records for some structures; these can differ, active in one and inactive in another. The source made the active and inactive calls. Unless noted, calls come from the whole dose curve; as a rule, active = well fitted curve in the direction sought with a large enough effect in the repeat runs; inconclusive = weak or mixed curves; inactive = no such curve, though single readings can be large; an effect the other way counts as inactive or inconclusive.
# What was measured:
# [1] = qHTS assay to test for compound auto fluorescence at 460 nm (blue) in HEK293 cell free culture (AID 720681)
# In short: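 Blue fluorescence (Ex 405/Em 460 nm, triamterene-equivalent) was read immediately after pin transfer of compound or DMSO into medium (DMEM, 10% FBS) without cells.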
# [2] = qHTS assay to test for compound auto fluorescence at 590 nm (red) in HEK293 cell free culture (AID 720683)
# In short: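 Red-channel autofluorescence of compounds in culture medium (DMEM, 10% FBS), no cells, measured at 540/590 nm. Rose Bengal sodium is the reference fluorophore for equivalence.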
# [3] = qHTS assay to test for compound auto fluorescence at 460 nm (blue) in HepG2 cell free culture (AID 720685)
# In short: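 Cell-free plates of MEM plus 10% FBS received 23 nL compound or DMSO vehicle; blue-channel (405/460 nm) intensity scored against triamterene as reference fluorophore.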
# [4] = qHTS assay to test for compound auto fluorescence at 535 nm (green) in HepG2 cell free culture (AID 720686)
# [5] = qHTS assay to test for compound auto fluorescence at 460 nm (blue) in HepG2 cells (AID 720687)
# In short: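 Blue-channel autofluorescence (Ex/Em 405/460 nm, triamterene-equivalent) was measured after 1 hr compound exposure at 37 C, 5% CO2. Cells were HepG2, plated overnight at 37 C in MEM plus 10% FBS.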
# [6] = molecular target: Glucocorticoid receptor (Homo sapiens) (UniProt P04150); assay: qHTS assay to identify small molecule agonists of the glucocorticoid receptor (GR) signaling pathway (AID 720691; active = well fitted activation curve with a large enough effect in the signal ratio in the repeat runs, not every such curve was filed as active; the % refers to the signal ratio; note: potency is the fitted concentration of half-maximal effect)
# In short: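 Steps: seed GR-bla HeLa cells, incubate 4 h at 37 C/5% CO2; pin-transfer DMSO-dissolved compounds; incubate 18 h at 37 C; add LiveBLAzer B/G FRET substrate; after 2 h at room temperature, measure fluorescence.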
# [7] = molecular target: Glucocorticoid receptor (Homo sapiens) (UniProt P04150); assay: qHTS assay to identify small molecule antagonists of the glucocorticoid receptor (GR) signaling pathway (AID 720692; active = well fitted inhibition curve with a large enough effect in the signal ratio in the repeat runs, not every such curve was filed as active; the % refers to the signal ratio)
# In short: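 Antagonism was scored as loss of dexamethasone-driven (5 nM final) reporter signal in HeLa cells bearing a glucocorticoid response element–beta-lactamase construct, after 18 h compound exposure at 37 C and 2 h FRET substrate loading.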
# [8] = qHTS assay to identify small molecule antagonists of the glucocorticoid receptor (GR) signaling pathway - cell viability counter screen (AID 720693); note: nearly all actives have a fitted effect of over 55% in size
# [9] = qHTS assay for identifying genotoxic compounds that show differential cytotoxicity against isogenic chicken DT40 cell lines with known DNA damage response pathways - wild type cell line (AID 743012); note: nearly all actives have a fitted effect of over 60% in size; note: potency is the fitted concentration of half-maximal effect
# In short: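 Cytotoxicity in repair-proficient parental chicken DT40 cells serves as the comparator for Rad54/Ku70- and Rev3-deficient lines. Cells were exposed to compounds for 40 h at 37 C/5% CO2, and ATP-based luminescence (CellTiter-Glo) measured viability.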
# [10] = qHTS assay for identifying genotoxic compounds that show differential cytotoxicity against isogenic chicken DT40 cell lines with known DNA damage response pathways - Rev3 mutant cell line (AID 743014); note: nearly all actives have a fitted effect of over 55% in size; note: potency is the fitted concentration of half-maximal effect
# [11] = qHTS assay for identifying genotoxic compounds that show differential cytotoxicity against isogenic chicken DT40 cell lines with known DNA damage response pathways - Rad54/Ku70 mutant cell line (AID 743015); note: nearly all actives have a fitted effect of over 60% in size; note: potency is the fitted concentration of half-maximal effect
# [12] = qHTS assay to identify small molecule antagonists of the androgen receptor (AR) signaling pathway - cell viability counter screen (AID 743033; note: nearly all actives have a fitted effect of over 45% in size)
# [13] = qHTS assay to identify small molecule antagonists of the androgen receptor (AR) signaling pathway using the MDA cell line - cell viability counter screen (AID 743041; note: nearly all actives have a fitted effect of over 45% in size)
# In short: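 Viability read by CellTiter-Fluor fluorescence in the same wells as the antagonist screen, added after 15.5 h of a 16 h, 37C exposure. Human breast carcinoma MDA-kb2 AR-luc cells, compounds co-dosed with agonist R1881.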
# [14] = qHTS assay to identify small molecule antagonists of the thyroid receptor (TR) signaling pathway - cell viability counter screen (AID 743064); note: nearly all actives have a fitted effect of over 50% in size
# In short: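 Rat GH3 pituitary tumor cells stably expressing two TR response elements driving luciferase were plated, rested 4 h, then dosed with library compounds and T3 (1 nM final). After 23.5 h at 37 °C, CellTiter-Fluor was added for 30 min and fluorescence recorded.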
# [15] = qHTS assay to test for compound auto fluorescence at 535 nm (green) in HEK293 cell free culture (AID 720682)
# In short: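 No cells present: wells hold DMEM supplemented with 10% FBS, into which compound or vehicle is pinned. Green emission is then recorded (485 nm excitation, 535 nm emission) and scaled to fluorescein.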
# [16] = qHTS assay to test for compound auto fluorescence at 590 nm (red) in HepG2 cell free culture (AID 720684)
# In short: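 Cell-free; medium MEM + 10% FBS; compound or DMSO added by pintool; read Ex 540/Em 590 nm; Rose Bengal sodium as red reference fluorophore.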
# [17] = molecular target: Androgen receptor (Homo sapiens) (UniProt P10275); assay: qHTS assay to identify small molecule antagonists of the androgen receptor (AR) signaling pathway (AID 743035; active = well fitted inhibition curve with a large enough effect in the signal ratio in the repeat runs, not every such curve was filed as active; the % refers to the signal ratio)
# In short: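 Steps: seed AR-UAS-bla GripTite HEK293 cells, incubate 4 h at 37C; pin in test compound, then add agonist R1881; incubate 16 h at 37C; add LiveBLAzer B/G FRET substrate, 2 h at room temperature; read fluorescence.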
# [18] = molecular target: Androgen receptor (Homo sapiens) (UniProt P10275); assay: qHTS assay to identify small molecule agonists of the androgen receptor (AR) signaling pathway (AID 743036; active = well fitted activation curve with a large enough effect in the signal ratio in the repeat runs, with a control signal flat, not every such curve was filed as active; the % refers to the signal ratio)
# In short: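 Quantitative HTS of the Tox21 10K library in HEK293 cells bearing a stably integrated UAS-controlled beta-lactamase reporter. Compound exposure lasted 16 h at 37C. Reporter activity was detected by FRET substrate fluorescence after 2 h at room temperature.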
# [19] = molecular target: Androgen receptor (Homo sapiens) (UniProt P10275); assay: qHTS assay to identify small molecule agonists of the androgen receptor (AR) signaling pathway using the MDA cell line (AID 743040; note: nearly all actives have a fitted effect of over 20% in size)
# In short: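 Luciferase agonist assay: 16 h compound exposure at 37C without CO2 in MDA-kb2 AR-luc cells, whose MMTV promoter responds to both AR and GR. Luminescence measured after 30 min room-temperature incubation with ONE-Glo.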
# Glucocorticoid receptor (Homo sapiens), sequence (P04150 whole entry, looked up): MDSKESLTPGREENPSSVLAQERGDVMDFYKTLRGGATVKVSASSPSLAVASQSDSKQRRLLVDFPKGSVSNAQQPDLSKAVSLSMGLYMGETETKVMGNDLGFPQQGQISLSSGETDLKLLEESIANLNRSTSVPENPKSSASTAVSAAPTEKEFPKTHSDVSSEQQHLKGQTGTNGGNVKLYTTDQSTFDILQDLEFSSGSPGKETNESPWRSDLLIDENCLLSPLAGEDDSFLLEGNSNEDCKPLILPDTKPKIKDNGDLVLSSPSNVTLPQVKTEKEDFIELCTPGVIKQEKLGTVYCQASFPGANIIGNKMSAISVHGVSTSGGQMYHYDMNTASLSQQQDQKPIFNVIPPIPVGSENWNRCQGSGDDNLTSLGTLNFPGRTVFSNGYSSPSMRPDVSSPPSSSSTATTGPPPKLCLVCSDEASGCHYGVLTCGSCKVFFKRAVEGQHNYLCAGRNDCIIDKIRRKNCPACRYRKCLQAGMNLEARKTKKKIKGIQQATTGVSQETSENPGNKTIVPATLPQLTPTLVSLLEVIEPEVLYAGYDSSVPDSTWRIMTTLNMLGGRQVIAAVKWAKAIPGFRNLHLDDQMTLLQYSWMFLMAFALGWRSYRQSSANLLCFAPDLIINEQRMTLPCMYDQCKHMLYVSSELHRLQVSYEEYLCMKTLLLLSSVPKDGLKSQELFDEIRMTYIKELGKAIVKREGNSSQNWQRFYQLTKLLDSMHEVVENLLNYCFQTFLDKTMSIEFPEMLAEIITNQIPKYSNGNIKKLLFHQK
# Androgen receptor (Homo sapiens), sequence (P10275 whole entry, looked up): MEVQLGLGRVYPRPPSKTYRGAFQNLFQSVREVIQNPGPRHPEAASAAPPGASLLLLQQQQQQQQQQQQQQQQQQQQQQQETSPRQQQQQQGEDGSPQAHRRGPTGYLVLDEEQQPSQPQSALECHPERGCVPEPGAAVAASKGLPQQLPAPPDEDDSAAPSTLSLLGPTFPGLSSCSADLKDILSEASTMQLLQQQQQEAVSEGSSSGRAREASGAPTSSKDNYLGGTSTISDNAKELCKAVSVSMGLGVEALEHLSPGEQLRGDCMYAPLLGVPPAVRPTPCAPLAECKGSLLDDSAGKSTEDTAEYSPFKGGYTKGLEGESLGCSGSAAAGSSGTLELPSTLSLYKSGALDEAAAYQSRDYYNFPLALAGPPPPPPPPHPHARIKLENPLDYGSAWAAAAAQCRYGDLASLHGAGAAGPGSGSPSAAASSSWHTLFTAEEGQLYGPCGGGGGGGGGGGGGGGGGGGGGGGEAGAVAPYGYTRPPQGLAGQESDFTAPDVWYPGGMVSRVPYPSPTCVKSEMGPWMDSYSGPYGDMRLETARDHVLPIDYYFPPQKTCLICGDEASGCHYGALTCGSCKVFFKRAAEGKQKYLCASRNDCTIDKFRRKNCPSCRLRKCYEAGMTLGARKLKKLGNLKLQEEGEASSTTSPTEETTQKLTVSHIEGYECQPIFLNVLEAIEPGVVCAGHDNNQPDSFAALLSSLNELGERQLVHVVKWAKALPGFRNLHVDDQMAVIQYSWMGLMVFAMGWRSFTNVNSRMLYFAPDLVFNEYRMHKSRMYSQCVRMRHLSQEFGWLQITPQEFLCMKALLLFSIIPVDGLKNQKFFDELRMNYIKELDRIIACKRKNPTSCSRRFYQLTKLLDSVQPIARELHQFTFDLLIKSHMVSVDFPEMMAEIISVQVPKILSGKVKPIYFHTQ
smiles,measurement,setting,value
CN(C)c1nc(N(C)C)nc(N(C)C)n1,"fluorescence, % of fluorescent control",[1],0.0543% [at 18.6 µM] (inactive) and 0.0026% [at 3.72 µM] (inactive)
same,"fluorescence, % of fluorescent control",[2],-0.0465% [at 18.6 µM] (inactive) and -0.254% [at 3.72 µM] (inactive)
same,"fluorescence, % of fluorescent control",[3],0.0368% [at 18.6 µM] (inactive) and -0.0793% [at 3.72 µM] (inactive)
same,"fluorescence, % of fluorescein control",[4],-0.0261% [at 18.6 µM] (inactive) and -0.0181% [at 3.72 µM] (inactive)
same,"fluorescence, % of fluorescent control",[5],0.0942% [at 18.6 µM] (inactive) and -0.004% [at 3.72 µM] (inactive)
same,Potency,[6],inactive
same,Potency,[7],inactive
same,Potency,[8],inactive
same,Potency,[9],inactive
same,Potency,[10],inactive
same,"activity change, negative = cytotoxicity",[11],0.358% [at 8.55 µM] (inactive)
same,Potency,[12],inactive
same,Potency,[13],inactive
same,Potency,[14],inactive
C=CC(C)(CCC=C(C)C)OC(C)=O (stereo not drawn),Potency,[15],inactive
same,Potency,[2],inactive
same,Potency,[16],inactive
same,outcome,[3],inactive
same,Potency,[4],inactive
same,outcome,[5],inactive
same,Potency,[6],inactive
same,Potency,[7],inactive
same,Potency,[8],inactive
same,Potency,[9],inactive
same,Potency,[10],inactive and 54.5 µM (active)
same,Potency,[11],inactive
same,Potency,[12],inactive
same,Potency,[13],inactive
same,Potency,[14],inactive
COc1c(Cl)c(Cl)c(Cl)c(Cl)c1Cl,outcome,[1],inactive
same,Potency,[15],inactive
same,Potency,[2],inactive
same,Potency,[16],inactive
same,outcome,[3],inactive
same,Potency,[4],inactive
same,outcome,[5],inactive
same,Potency,[6],inactive
same,Potency,[7],inactive
same,Potency,[8],inactive
same,Potency,[9],inactive
same,Potency,[10],inactive
same,Potency,[11],inactive
same,Potency,[13],inactive
same,Potency,[14],inactive
CCOCCOCCO,outcome,[1],inactive
same,Potency,[15],inactive
same,Potency,[2],inactive
same,Potency,[16],inactive
same,outcome,[3],inactive
same,Potency,[4],inactive
same,outcome,[5],inactive
same,Potency,[6],inactive
same,Potency,[7],inactive
same,Potency,[8],inactive
same,Potency,[9],inactive
same,Potency,[11],inactive
same,Potency,[12],inactive
same,Potency,[17],inactive
same,outcome,[18],inactive
same,Potency,[19],inactive
same,Potency,[13],inactive
same,Potency,[14],inactive
COC(=O)c1ccccc1,outcome,[1],inactive
same,Potency,[15],inactive
same,Potency,[2],inactive
same,Potency,[16],inactive
same,Potency,[4],inactive
same,outcome,[5],inactive
same,Potency,[8],inactive
same,Potency,[9],inactive
same,Potency,[10],inactive
same,Potency,[11],inactive
same,Potency,[12],inactive
same,Potency,[13],inactive
same,Potency,[14],inactive
CCCCOCCOCCO,outcome,[1],inactive
same,Potency,[15],inactive
same,Potency,[2],inactive
same,outcome,[3],inactive
same,Potency,[4],inactive
same,outcome,[5],inactive
same,Potency,[6],inactive
same,Potency,[7],inactive
same,Potency,[8],inactive
same,Potency,[9],inactive
same,Potency,[10],inactive
same,Potency,[11],inactive
same,Potency,[12],inactive
same,Potency,[13],inactive
same,Potency,[14],inactive
C#C[C@]1(O)CC[C@H]2[C@@H]3CCc4cc(OC)ccc4[C@H]3CC[C@@]21C,outcome,[1],inactive
same,Potency,[15],inactive
same,Potency,[2],inactive
same,Potency,[16],inactive
same,outcome,[3],inactive
same,Potency,[4],inactive
same,outcome,[5],inactive
same,Potency,[6],inactive
same,Potency,[8],inactive
same,Potency,[9],5.31 µM (active) and 3.86 µM (active)
same,Potency,[11],6.68 µM (active) and 6.86 µM (active)
same,Potency,[13],inactive
same,Potency,[14],inactive
CN(C)C(=N)N=C(N)N,outcome,[1],inactive
same,Potency,[15],inactive
same,Potency,[2],inactive
same,Potency,[16],inactive
same,Potency,[4],inactive
same,outcome,[5],inactive
same,Potency,[6],2.56 µM (active) and inactive
same,Potency,[7],inactive
same,Potency,[8],inactive
same,Potency,[12],inactive
same,Potency,[13],inactive
same,Potency,[14],inactive
CCOC(=O)C(C#N)=C(c1ccccc1)c1ccccc1,outcome,[1],inactive
same,Potency,[15],inactive
same,Potency,[2],inactive
same,Potency,[16],inactive
same,Potency,[4],inactive
same,outcome,[5],inactive
same,Potency,[8],inactive
same,Potency,[9],23.7 µM (active) and 17.2 µM (active)
same,Potency,[11],19.3 µM (active)
same,Potency,[12],inactive
same,Potency,[13],inactive
same,Potency,[14],inactive
c1cc(-c2ccncc2)ccn1,Potency,[15],inactive
same,Potency,[2],inactive
same,Potency,[16],inactive
same,Potency,[4],inactive
same,outcome,[5],inactive
same,Potency,[6],inactive
same,Potency,[7],inactive
same,Potency,[8],inactive
same,Potency,[9],inactive
same,Potency,[11],inactive
same,Potency,[12],inactive
same,Potency,[13],inactive
same,Potency,[14],inactive
CC(C)(C)NC(=O)[C@H]1CC[C@H]2[C@@H]3CC[C@H]4NC(=O)C=C[C@]4(C)[C@H]3CC[C@]12C,outcome,[1],inactive
same,Potency,[15],inactive
same,Potency,[2],inactive
same,Potency,[4],inactive
same,outcome,[5],inactive
same,Potency,[6],inactive
same,Potency,[7],inactive
same,Potency,[8],inactive
same,Potency,[9],inactive
same,Potency,[11],inactive and 68.6 µM (active)
same,Potency,[12],inactive
same,Potency,[13],inactive
same,Potency,[14],inactive
COC(C)COC(C)COC(C)CO (stereo not drawn),Potency,[15],inactive
same,Potency,[2],inactive
same,outcome,[3],inactive
same,Potency,[4],inactive
same,outcome,[5],inactive
same,Potency,[8],inactive
same,Potency,[9],inactive
same,Potency,[11],inactive
same,Potency,[17],inactive
same,outcome,[18],inactive
same,Potency,[19],inactive
same,Potency,[13],inactive
same,Potency,[14],inactive
COC(=O)Nc1nc2ccc(S(=O)c3ccccc3)cc2[nH]1 (stereo not drawn),outcome,[1],inactive
same,Potency,[15],inactive
same,Potency,[2],inactive
same,outcome,[3],inactive
same,Potency,[4],inactive
same,outcome,[5],inactive
same,Potency,[6],inactive
same,Potency,[7],inactive
same,Potency,[8],inactive
same,Potency,[9],9.44 µM (active) and 6.85 µM (active)
same,Potency,[11],13.3 µM (active) and 8.63 µM (active)
same,Potency,[12],inactive
same,Potency,[13],inactive
same,Potency,[14],inactive
CN1C(C(=O)Nc2ccccn2)=C(O)c2ccccc2S1(=O)=O,outcome,[1],inactive
same,Potency,[15],inactive
same,Potency,[2],inactive
same,outcome,[3],inactive
same,Potency,[4],inactive
same,outcome,[5],inactive
same,Potency,[6],inactive
same,Potency,[7],inactive
same,Potency,[8],inactive
same,Potency,[9],inactive
same,Potency,[10],inactive
same,Potency,[11],inactive
same,Potency,[13],inactive
same,Potency,[14],inactive
COC(=O)CCC(=O)OC,outcome,[1],inactive
same,Potency,[15],inactive
same,Potency,[2],inactive
same,Potency,[16],inactive
same,outcome,[3],inactive
same,Potency,[4],inactive
same,outcome,[5],inactive
same,Potency,[6],inactive
same,Potency,[7],inactive
same,Potency,[8],inactive
same,Potency,[9],inactive
same,Potency,[11],inactive
same,Potency,[13],inactive
same,Potency,[14],inactive
